Rows were chosen to be rich in hits. Some 2.9% of all compounds tested hit in one or more screens of this group.
H9c2 protect – myocardial damage modulation in H9c2 cells | H9c2 cardiomyocytes, H2O2 injury protection, ATPLite, 2 h | protection from H2O2 cell death, % at 20 µM | 360,000 compounds, 0.63% hits | AID 588492;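 active = compounds giving at least 50% protection of heart cells from peroxide-induced death in the single-dose screen, raw or plate-pattern-corrected value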;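 note: 0% = DMSO wells with peroxide and 100% = DMSO wells without peroxide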
DAGLB inhibitor – blocks human DAGLB lipase activity; Q8NCG7; 340,000 compounds, 0.059% hits; inhibition, % at 5.17 µM; HEK293T DAGLB membrane lysate, EnzChek fluorogenic substrate; in the data active = inhibition above about 34%;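 note: 0% = enzyme with vehicle and 100% = wells lacking enzyme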
Myeloid diff 2 – myeloid differentiation induction; ER-HoxA9 myeloid progenitors, lysozyme-GFP differentiation, flow cytometry; calls only at 10 µM; 360,000 compounds, 1% hits; AID 624256;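 active = normalized GFP-positive differentiation at or above the plate's own cutoff, the solvent-only control mean plus 3 SD; inconclusive = no clear call, values can overlap the other calls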;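 note: cells exposed to compound for four days before flow analysis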
ABHD5-PLIN5 inh – inhibitors of human ABHD5-perilipin-5 interaction; 360,000 compounds, 0.78% hits; inhibition, % at 4 µM; Split G. princeps luciferase complementation, luminescence, 4 h; Q00G26+Q8WTS1;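 active = inhibition above the mean inhibition across every tested compound plus 3 SD, cut at about 22% in these data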;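 note: 0% = DMSO only wells and the 100% control is not disclosed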
HGIII-sPLA2 inh – Inhibits HGIII-sPLA2 liposome hydrolysis, primary screen | QFRET BODIPY PC-A2 liposome hydrolysis, fluorescence | inhibition, % at 12.2 µM | 370,000 compounds, 0.56% hits;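 active = inhibition above mean plus 3 SD of compounds lying within the high and low control bounds, cut at about 19% in these data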;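 note: 0% = median of test compound wells and 100% = no enzyme DMSO wells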
Rtt109 Vps75 – blocks Candida albicans Rtt109/Vps75 acetyltransferase activity; Q5AAJ8; purified Rtt109/Vps75, ThioGlo CoA-SH fluorescence, 4 h; inhibition, % at 34.9 µM; 330,000 compounds, 0.16% hits; AID 540336;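 active = inhibition of at least 50% in every replicate; inconclusive = best replicate reaches 50% inhibition but some replicates fall short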
Target sequence (Q5AAJ8 whole entry, looked up): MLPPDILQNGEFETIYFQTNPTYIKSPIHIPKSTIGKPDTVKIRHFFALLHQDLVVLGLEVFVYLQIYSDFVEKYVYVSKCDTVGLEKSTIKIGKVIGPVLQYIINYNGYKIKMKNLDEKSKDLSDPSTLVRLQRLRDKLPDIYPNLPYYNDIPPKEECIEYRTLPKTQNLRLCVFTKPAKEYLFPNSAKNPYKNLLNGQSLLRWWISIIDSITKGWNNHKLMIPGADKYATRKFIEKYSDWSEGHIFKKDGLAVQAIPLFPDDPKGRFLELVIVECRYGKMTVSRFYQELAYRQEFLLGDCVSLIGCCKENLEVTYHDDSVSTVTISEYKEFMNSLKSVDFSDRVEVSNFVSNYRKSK
ABHD5 PLIN5 conf – ABHD5-PLIN5 interaction inhibition, confirmed. biochemical ABHD5-PLIN5 interaction, luminescence. inhibition, % at 4 µM. 2,200 compounds, 67% hits. shares compounds with ABHD5-PLIN5 inh. AID 651612; in the data active = inhibition above about 23%;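 note: 0% = DMSO vehicle wells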
HNF4 split-luc – counter-screen for ABHD5-PLIN5 inhibitors: HNF4 split-luciferase; HNF4 dimerization, luminescence, biochemical; inhibition, % at 4 µM; 2,200 compounds, 77% hits; shares compounds with ABHD5-PLIN5 inh;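 active = mean inhibition across replicate wells exceeding the computed hit threshold, cut at about 13% in these data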;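 note: light from luciferase halves that rejoin when HNF4 fusion proteins dimerize; 0% = DMSO only wells and the 100% control is not given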
* hit, by the source's call; i = inactive; ? = inconclusive; / = no result shown; + = active, no number.

SMILES	H9c2 protect	DAGLB inhibitor	Myeloid diff 2	ABHD5-PLIN5 inh	HGIII-sPLA2 inh	Rtt109 Vps75	ABHD5 PLIN5 conf	HNF4 split-luc
Cc1ccc(NC(=O)c2ccc(Cl)c(S(=O)(=O)NCc3ccco3)c2)c(O)c1	-3.3	2.1	i	-3.6	-58.5	3.4	/	/
NC(=O)N/N=C/c1ccccc1OC(=O)c1cc2ccccc2oc1=O	5.2	-1.4	i	2.1	7.1	6.6	/	/
CC(C)N1CCC2(CC1)N=C(c1ccc3c(c1)OCO3)CC(c1cc(Cl)ccc1O)N2 (stereo unspecified)	1.6	10.2	i	75.3*	-22.6	?	31.4*	62.0*
CN(C(=O)COC(=O)CCc1nc2ccccc2c(=O)[nH]1)C1CCS(=O)(=O)C1 (stereo unspecified)	29.5	2.4	i	-9.8	-3.0	-3.4	/	/
CCC(C)(C)n1nnnc1C(c1ccc(OC)cc1)N1CCN(C(=O)c2ccco2)CC1 (stereo unspecified)	3.8	-0.6	i	7.5	-0.2	2.0	/	/
Cc1cccc(OCCC(=O)NCC(=O)Nc2c(C)cccc2C)c1	1.2	0.9	i	-2.4	-1.0	3.0	/	/
O=c1c2ccccc2sn1-c1nccs1	-23.0	/	i	81.0*	12.0	6.7	86.5*	118.0*
CCN(CC)C(=O)CSc1nc2ccccc2c(=O)n1OC(C)C	4.9	-1.3	+	24.1*	7.0	4.9	0.6	-1.5
Cc1ccccc1CS(=O)(=O)c1nnc([C@H](Cc2ccccc2)NC(=O)OC(C)(C)C)o1	-18.7	3.3	i	42.9*	-25.0	5.5	57.3*	105.5*
O=[N+]([O-])/C=C\c1ccc(N2CCCC2)c(F)c1	-17.3	-2.1	/	64.2*	/	-4.4	98.4*	100.0*
O=C(C=Cc1ccccc1F)c1ccccc1	-16.8	/	i	68.7*	-8.6	/	86.7*	79.0*
COc1ccc(C2=CC(=O)C[C@H](c3ccc(OC)cc3)C2)cc1	-3.3	-11.0	i	-0.4	-8.3	-5.4	/	/
CC(C)(C)c1cc(=O)n(-c2ccccc2)[nH]1	4.2	3.8	i	25.7*	-2.3	12.9	-19.9	-16.8
c1coc(-c2nc3ccccc3nc2-c2ccco2)c1	26.8	4.8	i	34.0*	-4.5	0.5	93.3*	85.6*
Cc1cccc(NC(=O)CSc2nnc(-c3ccco3)c(-c3ccco3)n2)c1C	17.7	3.2	i	9.8	/	11.7	/	/
CCOc1ccccc1NC(=O)CCC(=O)Nc1ccccc1OCC	5.9	-1.9	i	2.2	-4.4	-1.6	/	/
Oc1cc(NCCN2CCOCC2)cc2cccnc12	-27.8	-3.4	i	51.0*	-0.9	4.1	-4.5	3.6
O=C(Cc1cccc([N+](=O)[O-])c1)Nc1cccc(C(=O)N2CCCC2)c1	6.3	-0.2	i	2.5	-0.9	-2.2	/	/
O=C(NCCN1CCOCC1)c1cc(Sc2ccc(F)cc2F)nc2ccccc12	2.9	1.6	i	2.4	8.2	0.5	/	/
CC(=O)Nc1cccc(C(=O)/C=C/c2ccc(F)cc2)c1	-19.8	2.3	i	68.4*	-9.1	-7.2	88.0*	79.5*
C=C(CN(C)C)C(=O)c1ccc(OC2OC(COC(C)=O)C(OC(C)=O)C(OC(C)=O)C2OC(C)=O)cc1 (stereo unspecified)	-22.8	1.5	/	39.2*	-6.6	3.1	99.2*	106.3*
Cc1ccnc(NC(=S)N2CC3CN(c4cccc(C(F)(F)F)c4)CC3C2)c1 (stereo unspecified)	/	/	/	/	6.7	/	/	/
CCN(CC(=O)Nc1ccc(NC(C)=O)cc1)C(=O)c1c(C)nn(Cc2ccc(C)cc2)c1Cl	-2.2	-0.5	i	4.8	13.2	14.2	/	/
COc1cccc(/C=C/C(=O)c2cccc([N+](=O)[O-])c2)c1OC	-3.3	5.1	i	85.4*	-6.3	-2.7	101.3*	97.2*
CN1CCN(C(c2ccc(C(F)(F)F)cc2)c2ccc3cccnc3c2O)CC1 (stereo unspecified)	/	/	/	/	7.9	/	/	/
SMILES	H9c2 protect	DAGLB inhibitor	Myeloid diff 2	ABHD5-PLIN5 inh	HGIII-sPLA2 inh	Rtt109 Vps75	ABHD5 PLIN5 conf	HNF4 split-luc
CN(C)S(=O)(=O)c1ccc(C(=O)Nc2ccccc2F)cc1	0.7	-0.2	i	3.0	/	-11.9	/	/
Clc1ccccc1CSc1nnc(-c2cccnc2)n1Cc1ccco1	4.5	-0.5	i	30.5*	-6.2	3.8	9.0	12.5*
Cc1ccc(C2=Nc3ccccc3SC(c3cccc([N+](=O)[O-])c3)C2)cc1 (stereo unspecified)	-12.2	3.7	i	59.5*	11.8	5.1	2.6	73.5*
Cc1ccc(S(=O)(=O)N2C[C@H]3n4c(=O)ccc(=O)n4C[C@H](OC(=O)NCc4ccccc4F)[C@@]3(O)C2)cc1	34.8	5.1	i	25.3*	-5.5	/	48.7*	42.2*
Cc1ccc(S(=O)(=O)N(C)c2ccc(OC(=O)CN3C(=O)NC4(CCCC4)C3=O)cc2)cc1C	-3.1	-1.0	i	-0.3	-8.6	2.9	/	/
CCc1ccc(C(=O)CSc2nc3ccccc3c(=O)[nH]2)cc1	17.2	-0.2	i	-7.5	-58.0	-1.7	/	/
COc1ccc(C(CCN2CCOCC2)c2c(OC)cc(OC)c3c(-c4ccccc4)cc(=O)oc23)cc1 (stereo unspecified)	-1.5	-2.9	i	24.8*	-10.9	0.2	10.9	8.2
CCc1ccc(CNC(=O)C(=O)NCC2CCCO2)cc1 (stereo unspecified)	-2.1	-1.9	i	0.1	-1.8	0.1	/	/
O=C(O)c1ccc2c(c1)C(=O)N(c1cccc(C(=O)/C=C/c3ccccc3)c1)C2=O	-11.8	5.9	i	46.2*	9.2	-2.5	97.3*	91.4*
O=S(=O)(c1ccc(Cl)cc1)N1CCC2(CC1)OCCO2	0.3	0.4	i	-1.7	1.8	11.7	/	/
O=C(O)Cn1cc(/C=N/Nc2ccc([N+](=O)[O-])cn2)c2ccccc21	6.4	9.8	i	-4.3	0.7	-5.3	/	/
COc1cccc(C(=O)Oc2ccccc2/C=C\C(=O)c2cc3ccccc3o2)c1	-14.0	4.5	?	83.4*	-5.6	11.7	98.6*	101.5*
COc1cc(CNCCCN2CCOCC2)cc(Br)c1OCc1ccc(Cl)cc1	-12.1	-2.0	/	35.4*	-16.6	20.8	16.9	0.9
COc1ccc(C(C(=O)NC(C)(C)C)n2c(=O)c(-c3ccco3)nc3ccccc32)cc1 (stereo unspecified)	/	/	i	72.9*	0.1	/	62.7*	25.6*
O=C1C=CC(=O)N1c1cccc(-c2ccccc2)c1	-16.0	1.0	i	28.4*	5.3	13.5	51.2*	94.4*

Screening results as filed in PubChem.
